# ER stress death: ER stress cell death inhibition | 48,000 compounds, 0.33% hits | relative survival (cellular ATP), % at 15 µg/mL (by protocol) | AID 1010 | CSM14.1 thapsigargin ER stress survival, ATP luminescence;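 active means survival measured by cellular ATP above 50% at 15 µg/ml in the first screen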;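 further: cell death triggered by about 15 µM thapsigargin; ATP read 24 h after thapsigargin was added; plate controls were thapsigargin with DMSO for no effect and DMSO without thapsigargin for full effect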
# The depositor's hits bear a star. Only a selection was taken, and hits are over-represented in it overall.
SMILES,ER stress death
O=C1/C(=C/c2ccc(-c3ccc([N+](=O)[O-])cc3)o2)SC(=S)N1Cc1ccco1,56*
O=C(/C=C/c1cccc([N+](=O)[O-])c1)Nc1ccc(-c2nc3ccccc3o2)c(O)c1,12
C1=CC2CC1CC2CN1CCN(Cc2cccnc2)CC1 (stereo unspecified),2
COc1ccc(CN2CCN(C(=O)c3ccc(-c4ccccc4)cc3)CC2)cc1OC,-6
CCOc1ccc(Nc2nc(-c3c(C)nc4sccn34)cs2)cc1,93*
CSc1nc(NC(N)=O)c2c3c(sc2n1)CC(C(C)(C)C)CC3 (stereo unspecified),58*
CCOc1ccccc1N(CC(=O)Nc1ccc(C)cc1C)S(=O)(=O)c1ccccc1,6
COc1ccc(C2Nc3ccccc3C(=O)N2c2ccccc2)cc1CN1C(=O)c2ccccc2C1=O (stereo unspecified),5
O=C(c1cccc(N2C(=O)C3C4C=CC(C4)C3C2=O)c1)c1cccc(N2C(=O)C3C4C=CC(C4)C3C2=O)c1 (stereo unspecified),9
COc1ccc(C(=O)N2CCN(Cc3cccc(C)c3)CC2)cc1OC,2
O=S(=O)(Nc1ccc(Cl)cn1)c1ccc(-c2ccccc2)cc1,8
O=C(c1ccc([N+](=O)[O-])cc1)N1CCN(Cc2cccc(Cl)c2)CC1,0
COc1ccccc1C(=O)N1CCN(Cc2ccccc2[N+](=O)[O-])CC1,3
COC(=O)/C(=C\C=C\N(C)c1ccccc1)C(C)=O,-5
Cc1ccccc1C(=O)NNC(=O)C(C)C,29
O=C(N/N=C/c1cccc([N+](=O)[O-])c1)C(Oc1ccccc1)Oc1ccccc1,5
Cc1ccc(C(=O)N2CCN(Cc3ccccc3)CC2)cc1,1
CC(C)Oc1cccc(C(=O)N2CCc3ccccc32)c1,-1
COc1ccc(C2CC(=O)C3=C(C2)Nc2ccccc2NC3c2cc(C)ccc2C)cc1 (stereo unspecified),116*
CN1C(=O)/C(=C\c2ccccc2OCc2cccc3ccccc23)SC1=S,11
COc1ccc(OC)c(-c2nc(-c3ccccc3)c(-c3cccs3)[nH]2)c1,7
CCOc1cc(/C=C(/C#N)C(=O)Nc2cccc(Br)c2)cc(Cl)c1OCC(=O)O,1
CCOC(=O)c1c(C)oc2cc(Br)c(OC(C)=O)c(OC(C)=O)c12,-1
CCN1C(=O)c2cccc3c(NC(=O)c4ccc(C(=O)c5ccccc5)cc4)ccc1c23,6
CNC(=O)C(=O)Nc1ccccc1OC,6
SMILES,ER stress death
CCOc1ccccc1CN(CCc1ccc2c(c1)OCO2)Cc1ccc(OC)c(OC)c1OC,-3
CCOc1ccccc1C1Nc2ccccc2NC2=C1C(=O)CC(c1ccc(OC)cc1)C2 (stereo unspecified),19
CCn1c2ccccc2c2cc(CN3CCN(C(=O)CC(C)C)CC3)ccc21,63*
COc1ccc(CCN=CC2=C(O)CC(c3ccccc3)CC2=O)cc1OC (stereo unspecified),8
CCOc1ccc(C(=O)Nc2cccc(C(C)=O)c2)cc1,-6
Nc1nc(/N=C/c2ccc(F)cc2)n[nH]1,-3
Cc1ccc(OCCOc2ccccc2C=O)cc1C,0
O=C1CC(c2ccccc2)CC2=C1C(c1ccc(OCc3ccccc3)cc1)Nc1ccccc1N2 (stereo unspecified),-1
COc1ccc(C2CC(=O)C3=C(C2)Nc2ccccc2NC3c2ccc(O)cc2)cc1 (stereo unspecified),2
COc1ccccc1OCCNC(=O)c1ccc(Oc2ccccc2)cc1,52*
Cc1ccc(C(=O)Nc2ncccn2)o1,-5
Cc1occc1C(=O)Nc1ccccc1Cl,7
CCOc1ccc(NC(=O)c2cc(C(=O)O)ccc2C(=O)O)cc1,10
O=c1[nH]c(O)c(C=NCc2ccccc2)c(=O)[nH]1,9
O=C1CC(c2ccccc2)CC2=C1C(c1ccc(Cl)c([N+](=O)[O-])c1)Nc1ccccc1N2 (stereo unspecified),100*
COC(=O)c1ccc(C2Nc3ccccc3NC3=C2C(=O)CC(C)(C)C3)cc1 (stereo unspecified),7
COc1ccc(C2CC(=O)C3=C(C2)Nc2ccccc2NC3c2cc(OC)c(OC)cc2Br)cc1 (stereo unspecified),4
CCOc1cc(C2Nc3ccccc3NC3=C2C(=O)CC(c2ccc(OC)cc2)C3)cc(Cl)c1O (stereo unspecified),112*
CCOC(=O)CN1CC(O)=C(C=NCc2ccccc2)C1=O,2
O=C(COc1ccc(Br)cc1)NC1CCCCC1,4
CCN(CC)c1ccc(C=Nc2cccc(C(N)=O)c2)c(O)c1,19
COc1ccc(OC)c(CN2CCN(C(=O)c3ccc(-c4ccccc4)cc3)CC2)c1,104*
O=C(O)c1ccc(N2C(=O)c3cccc4c([N+](=O)[O-])c(O)cc(c34)C2=O)cc1,7
CC(NC(=O)c1ccc(S(=O)(=O)N2CCCCC2)cc1)C12CC3CC(CC(C3)C1)C2 (stereo unspecified),108*
CC1(C)C(=O)N(Cc2ccccc2)c2ccccc2N1C(=O)c1ccc(Cl)cc1,4
SMILES,ER stress death
COc1ccccc1CC(=O)Nc1cc(C)ccn1,7
COc1ccc(C2CC(=O)C3=C(C2)Nc2ccccc2NC3c2ccc(Cl)c([N+](=O)[O-])c2)cc1 (stereo unspecified),104*
CCOc1cc(C2Nc3ccccc3NC3=C2C(=O)CC(c2ccc(OC)cc2)C3)ccc1OC(=O)C1CC1 (stereo unspecified),2
COc1ccc(CCNS(=O)(=O)c2ccc([N+](=O)[O-])cc2)cc1,1
CC1(C)CC(=O)C2=C(C1)c1c(ccc3ccccc13)NC2c1cn[nH]c1-c1ccccc1 (stereo unspecified),2
COc1ccccc1CNC(=O)c1ccc(F)cc1,100*
CC(C)(C)C1CCc2c(sc(NC(=O)c3ccncc3)c2C(N)=O)C1 (stereo unspecified),6
CCOc1ccccc1CN(CCc1ccc2c(c1)OCO2)Cc1cc(OC)ccc1OC,3
COc1ccc(C2CC(=O)C3=C(C2)Nc2ccccc2NC3c2cccnc2)cc1OC (stereo unspecified),2
FC(F)(F)c1ccc2nnc(-c3cc(Br)ccc3OCc3ccccc3)n2c1,2
Cn1c(O)c(N=Nc2ccc(Br)cc2)c(=O)[nH]c1=O,4
CC(C)(C)NC(=O)c1cc(NC(=O)Cc2ccccc2)cc(NC(=O)Cc2ccccc2)c1,73*
COC(=O)c1cccc(NC(=O)COc2c(C)cccc2C)c1,6
O=C(/C=C/c1ccc(F)cc1)c1ccccc1O,9
CCc1ccccc1N(CC(=O)NCC(C)C)S(C)(=O)=O,11
CSc1ccc(C2Nc3ccccc3NC3=C2C(=O)CC(C)(C)C3)cc1 (stereo unspecified),11
Cc1ccc(C2(C)N(O)C(C)C(c3ccccc3)=[N+]2[O-])o1 (stereo unspecified),-7
CCOc1ccc(C(=O)Nc2ccc(Cl)c(-c3nc4ccccc4[nH]3)c2)cc1Cl,65*
Cc1ccnc(NC(=O)CSc2nc3ccccc3[nH]2)c1,-1
